The structures appear in SMILES notation. Inconclusive results are not listed. Activity calls are given as the source filed them. How the source made its calls: active means hit-call score of the fitted dose curve at least 0.9, where 1 is the maximum; inconclusive means response in the unintended direction; inactive means score below 0.9.

rat Opioid Receptor, Non-selective Sodium (Na+) Binding, Oprm1 (gene 25601), sequence (P33535 whole entry, looked up): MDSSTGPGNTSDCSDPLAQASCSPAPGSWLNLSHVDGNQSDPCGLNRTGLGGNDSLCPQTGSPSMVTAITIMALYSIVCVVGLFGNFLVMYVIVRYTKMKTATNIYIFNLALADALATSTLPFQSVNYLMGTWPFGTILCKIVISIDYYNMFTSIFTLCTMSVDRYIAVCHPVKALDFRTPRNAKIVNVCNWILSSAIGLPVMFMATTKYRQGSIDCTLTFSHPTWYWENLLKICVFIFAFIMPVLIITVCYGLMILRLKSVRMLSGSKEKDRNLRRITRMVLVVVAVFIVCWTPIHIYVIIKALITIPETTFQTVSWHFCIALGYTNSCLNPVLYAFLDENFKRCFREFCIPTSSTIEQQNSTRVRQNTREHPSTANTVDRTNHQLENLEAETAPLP

The target of the experiment is rat Opioid Receptor, Non-selective Sodium (Na+) Binding, Oprm1 (gene 25601) (UniProt P33535). Kind of experiment: NVS_GPCR_rOpiate_NonSelectiveNa: NovaScreen (NVS) G Protein-Coupled Receptor Assay for rat Opioid Receptor, Non-selective Sodium (Na+) Binding (AID 2283311). How it is done:
NVS_GPCR_rOpiate_NonSelectiveNa is a biochemical, single-readout assay that uses extracted gene-proteins from Rat forebrain membranes in a tissue-based cell-free assay. Measurements were taken 1.5 hours after chemical dosing in a 48-well plate.NVS_GPCR_rOpiate_NonSelectiveNa is one of one assay component(s) measured or calculated from the NVS_GPCR_rOpiate_NonSelectiveNa assay. It is designed to make measurements of radioligand binding, a form of binding reporter, as detected with scintillation counting signals by Filter-based radiodetection technology.Data from the assay component NVS_GPCR_rOpiate_NonSelectiveNa was analyzed into 1 assay endpoint. This assay endpoint, NVS_GPCR_rOpiate_NonSelectiveNa, was analyzed in the positive analysis fitting direction relative to DMSO as the negative control and baseline of activity. Using a type of binding reporter, loss-of-signal activity can be used to understand changes in the binding as they relate to the gene Oprm1. Furthermore, this assay endpoint can be referred to as a primary readout, because the performed assay has only produced 1 assay endpoint. To generalize the intended target to other relatable targets, this assay endpoint is annotated to the gpcr intended target family, where the subfamily is rhodopsin-like receptor.
Binding assays used specific radioligands (tritiated, iodinated) with non-radioactive competitive displacement ligands in agonist or antagonist protocols (as indicated) and various reference compounds and inhibitors to titrate specific binding to receptors and transporters. Most enzyme assays (CYPs, kinases, phosphatases, proteases, HDACs) used recombinant protein and specific substrates (fluorescence mostly, some colorimetric and radioactive) and inhibitors, followed by a biochemical separation of substrate and product. All assays for the biochemical HTS were initially run in duplicate at a single concentration (10 uM for CYP450 assays and 25 uM for all others). Assay-chemical combinations meeting a pre-defined threshold (e.g., 30% inhibition and other criteria defined below) were then run in singleton concentration-response format with maximum concentration of 20 uM for CYPs and 50 uM for all others. Each assay was run with positive and negative controls, and concurrent controls on every plate. The follow-up (secondary) screen tested active chemical-pairs in concentration series, as well as a few additional assays not tested in the primary screen, some selected negative inactives, and several cases re-run in the concentration series for confirmatory purposes.
For `Cc1cc(SC2=C(O)C[C@@](CCc3ccc(N)cc3)(C(C)C)OC2=O)c(C(C)(C)C)cc1CO`, the result was inactive.

Take `CSc1ccc(Oc2ccc(S(N)(=O)=O)cc2CN(C)C)cc1C`: the concentration at half-maximal activity (AC50) is 3.74 µM (active).

As for `CCc1nc(N)nc(N)c1-c1ccc(Cl)cc1`, the compound was called inactive.

In the case of `O=C(N[C@@H](c1ccccc1)[C@@H]1CCCCN1)c1cccc(C(F)(F)F)c1Cl`, the AC50 was 31.4 µM (active).

For the compound `Cc1ccc(-c2cc(C(F)(F)F)nn2-c2ccc(S(N)(=O)=O)cc2)cc1`, the call was inactive.

As to `CN(C)C(=O)NC1(c2ccccc2)CCN(CCC[C@]2(c3ccc(Cl)c(Cl)c3)CCCN(C(=O)c3ccccc3)C2)CC1`, the AC50 was 2.12 µM (active).

With `Cc1c(C)c2c(c(C)c1O)CCC(C)(COc1ccc(CC3SC(=O)NC3=O)cc1)O2` (centres undefined), the compound was classed as inactive.

Take `COC(=O)[C@H]1[C@H]2C[C@@H]3c4[nH]c5cc(OC)ccc5c4CCN3C[C@H]2C[C@@H](OC(=O)c2cc(OC)c(OC)c(OC)c2)[C@@H]1OC`: the AC50 is 21.1 µM (active).

For the compound `O=C1OC(c2ccc(O)cc2)(c2ccc(O)cc2)c2ccccc21`, the AC50 is 0.604 µM (active).

As to `CN(C)CCCN1c2ccccc2Sc2ccc(Cl)cc21`, the AC50 was 9.16 µM (active).

For `CC(C)(C)c1ccccc1`, the outcome was inactive.

For `COc1ccc(OC(F)(F)F)cc1CN[C@H]1CCCN[C@H]1c1ccccc1`, the result was inactive.

Regarding `CCN(CC)CCOc1ccc(C(=C(Cl)c2ccccc2)c2ccccc2)cc1`, the half-maximal activity concentration (AC50) is 21 µM (active).

On to `CN(C)C(=O)NC1(c2ccccc2)CCN(CC[C@@]2(c3ccc(F)c(F)c3)CN(C(=O)c3ccccc3)CCO2)CC1`, for which the AC50 was 3.23 µM (active).

Usually AC50 stands for the concentration at which the activity in the assay is half-maximal.
